WT yeast gro inh: growth inhibition of WT strain, primary screen, mitochondrial fusion inhibitor project, WT and mutant strains, chemical genetic. actives 2.1% (n = 190,000). mitochondrial fusion phenotypic screen. inhibition, % at 10 µM; in the data active means inhibition above about 58%; tested in S. cerevisiae
Ins promoter up: insulin promoter activators in MIN6 cells, imaging, high-content screening, mouse beta cells. MIN6 insulin promoter-GFP reporter; active compounds read high. z-score at 5 µM. actives 0.3% (n = 190,000);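 active means z-score above 3 at 5 µM with at least 500 cells counted in the well; inconclusive means wells under 500 cells, flagged as cytotoxic or low count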
Lmaj promast: Leishmania major promastigote growth inhibition, primary screen; Leishmania major promastigotes, resazurin fluorescence viability; inhibition, % at 10 µM; actives 9% (n = 200,000); AID 1063, 2008; in the data active means inhibition above about 50%;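 further: promastigotes grown with compound for 44 hours at 28 °C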
INS promoter inh: inhibitors of insulin promoter-driven GFP, primary screen, imaging, TRM-6 cells (human fetal islet line), eGFP reporter, cell count. reporter expression induced with tamoxifen. inhibition, % at 2 µM. actives 0.9% (n = 130,000);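 active means inhibition above the mean plus 3 SD, with well images judged a real hit on visual review, cut at about 60% in these data, passing the limit was not always enough; inconclusive means inhibition over the cutoff but images rejected on review; inactive means inhibition not above the cutoff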
Autophagy HCS: autophagy modulators in MEF cells, primary screen, imaging, high-content, MEF GFP-LC3; actives 0.98% (n = 190,000); MEF GFP-LC3 puncta imaging; test concentration mostly 10 µM; AID 463193, 2010; calls only at 10 µM (by protocol);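 active means percentage of spot-positive cells more than 3 SD above its plate mean, without a fluorescence outlier flag or 80% toxicity; inconclusive means no clear call, values can overlap the other calls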
Numbers stand for hits; . = inactive; ? = inconclusive; / = no result given; + = active, no number. An excerpt weighted towards active compounds, which were near 11% of everything screened.

SMILES	WT yeast gro inh	Ins promoter up	Lmaj promast	INS promoter inh	Autophagy HCS
Cc1ccc(NC(=S)Nc2ccc(OC(F)F)c(Cl)c2)cc1F	85	.	.	/	.
O=[N+]([O-])c1ccccc1/C=N/N1CCN(c2ccncc2S(=O)(=O)N2CCCCC2)CC1	.	.	98.8	.	.
O=C(C/C=N\OCc1ccc([N+](=O)[O-])cc1)Nc1ccc(Br)cc1	.	/	.	.	.
OCC1(CCOc2ccccc2)CCN(Cc2ccc3c(c2)OCCO3)CC1	.	/	91.8	/	.
Cc1ccnc(NC(=O)CSc2ccccn2)c1	/	.	/	/	/
CCN1CCN(CCOCCOc2ccccc2-c2ccccc2)CC1	.	.	93	/	.
CC(NC(=O)C12CC3CC(CC(C3)C1)C2)C(=O)N/N=C/C1=C(N2CCOCC2)C(=C\c2cccc([N+](=O)[O-])c2)/CC1 (centres undefined)	.	.	98	.	.
COc1ccc(-c2[nH]c(-c3cccc(OC)c3)nc2SCC(=O)NCc2ccco2)cc1	.	.	.	/	/
CCC(C)NCCCOc1ccc(Cl)cc1C(C)(C)C (centres undefined)	.	.	100	.	.
O=[N+]([O-])c1ncn(C23CC4CC(CC(C4)C2)C3)n1	/	.	/	/	/
O=[N+]([O-])c1ccccc1N/N=C\c1ccccc1Cl	.	.	.	/	.
Cc1ccccc1NC(=S)N(C)Cc1cn(C)c2ccccc12	.	.	63	.	.
COc1ccc(CN(CCC(c2ccccc2)c2ccc(OC(C)C)cc2)C(=O)CCl)cc1OC (centres undefined)	.	.	100	.	.
COc1cc(/C=C(/C(=O)c2cccs2)c2nc3ccccc3[nH]2)ccc1O	.	.	100.3	.	.
Cc1csc(NC(=O)CSc2nnc(-c3ccncc3)o2)n1	.	/	.	.	.
Cc1ccc(N2CC(C(=O)NCC3CCCO3)CC2=O)cc1Cl (centres undefined)	.	.	.	/	.
CC(C)(C)NS(=O)(=O)c1ccc2nc(NC(=O)Cc3cccs3)sc2c1	.	.	95	.	.
Cc1cc(NC(=S)N(Cc2ccc(Br)cc2)Cc2ccc(C(=O)O)cc2)ccc1Cl	70.4	3.8	.	/	.
CN1/C(=C\C=N\NC(=O)c2ccccc2Br)C(C)(C)c2ccccc21	.	/	50	/	.
COc1ccc(Nc2cc(C)nc(NCc3ccccc3)n2)cc1	/	.	/	/	/
Cc1cccc(C(=O)O/N=C(\N)c2ccc(Br)cc2)c1	.	.	.	.	.
O=C(NN=C(Cc1ccccc1)Cc1ccccc1)C1CC1	.	.	.	.	.
COc1ccc(OC)c(C(=O)CSc2nccc(-c3ccc(Br)cc3)n2)c1	.	.	.	/	.
CCCCCCCCOC(=O)c1c(CSC(=N)N)n(C)c2cc(Br)c(OC(C)=O)cc12	/	.	/	/	/
Cc1ccc(CNC(=O)CNC(=S)N(Cc2ccccc2)Cc2ccccc2F)cc1	74	.	.	/	+
SMILES	WT yeast gro inh	Ins promoter up	Lmaj promast	INS promoter inh	Autophagy HCS
O=c1c2c(nc3cc(-c4ccccc4)[nH]n13)CCC2	.	.	.	/	.
CCOC(=O)N1CCN(C(=S)NC(=O)c2ccc(F)c(F)c2)CC1	.	.	.	/	.
CCOC(=O)N1CCN(CCC(=O)Nc2ccc(C)c(Br)c2)CC1	.	.	73	/	.
Cc1nc(N2CCOCC2)nc(Oc2ccccc2)c1[N+](=O)[O-]	/	.	/	/	/
CN(C)S(=O)(=O)c1cccc(N=C2SCCN2Cc2ccccc2)c1	/	.	/	/	/
OCC1(Cc2cccc(Cl)c2)CCCN(Cc2cnn(-c3ccccc3)c2)C1 (centres undefined)	.	.	84.9	/	.
Cc1csc(NC(=O)CSc2nnc(Cc3cccn3C)n2CCc2ccccc2)n1	.	.	51	/	.
CCOc1cc(C(=O)Nc2ccc(S(=O)(=O)NC3=NCCCCC3)cc2)cc(OCC)c1OCC	.	.	.	.	.
c1ccc(N2CCN(c3nc(NCc4ccco4)c4ccccc4n3)CC2)cc1	.	.	98	.	.
CC(=O)c1cccc(CN2CCN(CC=C(C)C)C(CCO)C2)c1 (centres undefined)	/	.	/	/	/
CC(C)C1Oc2ccccc2N(CC(=O)NCCCN2C(C)CCCC2C)C1=O (centres undefined)	.	.	.	/	.
CC1CCN(CCCn2c(SCC(=O)Nc3ccccc3Cl)nc3ccccc3c2=O)CC1	.	.	64.6	.	.
CCN(CC)CCCNC(=O)c1cc2nc3c(c(C(F)(F)F)n2n1)CCc1ccccc1-3	.	/	96	/	.

Bioassay records deposited in PubChem by several laboratories.
